Consider three molecules from PubChem BioAssay.

Each structure is given as a SMILES string. Inconclusive results are not listed. Calls of active or inactive are those of the source.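 The calls were made as follows, unless noted: active = normalized viability below 100% at a tested concentration; inactive = the rest.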

By AC50 is commonly meant the concentration giving half of the maximal activity seen. A word on the viability: it is a read-out of living cells in per cent, often relative to untreated cells. Broadly, the IC50 is the point on the concentration scale where inhibition reaches its midpoint.

Assay [1] can be described thus: growth inhibition of DIPG glioma cells, dose response, cell-based, SU-DIPG-XVII, MIPE5.0, CellTiter-Glo, qHTS (AID 1347060; cut-off not given, nearly all actives have AC50 up to about 26 µM;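 also: cells exposed to compound for 48 hours before viability readout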). The note with it: SU-DIPG-XVII viability, CellTiter-Glo ATP luminescence.
Assay [2] can be described thus: growth inhibition of DIPG glioma cells, dose response, cell-based, JHH-DIPG-1, MIPE4.0, CellTiter-Glo, qHTS (AID 1347062; cut-off not given, nearly all actives have AC50 up to about 27 µM;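 as to AC50: cells exposed to compound for two days before readout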). The note with it: JHH-DIPG-1 viability, CellTiter-Glo ATP luminescence. In general terms: In ATP-based viability assays light output follows the ATP content of the culture.
A short description of assay [3]: growth inhibition of DIPG glioma cells, dose response, cell-based, SU-DIPG-IV, MIPE4.0, CellTiter-Glo, qHTS (AID 1347063; cut-off not given, nearly all actives have AC50 up to about 30 µM;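 also: compound exposure lasted 48 hours before the viability readout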). The note with it: SU-DIPG-IV viability, CellTiter-Glo ATP luminescence.
Assay [4] is described as follows: viability loss in pontine glioma line – cell-based, SU-DIPG-XXV, MIPE5.0, CellTiter-Glo, qHTS, dose response (AID 1347065; cut-off not given, nearly all actives have AC50 up to about 26 µM;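 also: cells exposed to compound for 48 hours before ATP readout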). To be noted: CellTiter-Glo ATP luminescence.
Assay [5] can be described thus: sensitizers of A549 cells to miR-34 induction, primary screen, imaging, A549 dox-inducible miR-34, nuclei and caspase counts (AID 1347080;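 active = compounds whose cell count with miR-34 switched on is under 0.7 times the count with it off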). To be noted: A549 miR-34 inducible, Hoechst nuclei count, 48 h.
A short description of assay [6]: modifiers of HSF1 nuclear foci, imaging, Selleck Cancer Library (AID 1347162; in the data active = plate-normalised HSF1 focus index below about 0.46). The note with it: human cells, at 10 µM; SSMD: measured here: HSF1 foci SSMD mean; cell count: measured here: cell number; plate-normalised HSF1 focus index: stronger effect = lower value.
The nature of assay [7]: survival rescue of mitochondrial mutant cells in low glucose, primary screen, MELAS cybrids, Rieske KO mouse fibroblasts, CellTiter-Glo (AID 1508586;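 active = mean z-score across replicates of 1.96 or higher in either the MELAS or the Rieske mutant cell line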;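 also: z relative to plate mean and SD of compound and empty wells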).
Assay [8] in a line: ovarian cancer cell viability with rucaparib, profiling panel, oncology-focused library, rucaparib conditional (AID 1508598). To be noted: patient-derived ovarian cancer cells, CellTiter-Glo viability, 144 h, stronger effect = lower value.
Assay [9] is described as follows: SU-DIPG-VI glioma cell viability, MIPE4.0 library, CellTiter-Glo luminescence, qHTS (AID 1347066; cut-off not given, nearly all actives have AC50 up to about 30 µM;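 also: cells exposed to compound for 48 hours before readout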). To be noted: CellTiter-Glo ATP luminescence.
Assay [10] can be described thus: SU-DIPG-XXV glioma cell viability, MIPE5.0 library, qHTS (AID 1347068; cut-off not given, nearly all actives have IC50 up to about 30 µM;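 as to IC50: cells exposed to compound for 48 hours before viability readout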). (qHTS replaces the single test concentration by a dilution series.)
Assay [11] in a line: JHH-DIPG-1 glioma cell viability, MIPE5.0 library, CellTiter-Glo luminescence, qHTS (AID 1347067; cut-off not given, nearly all actives have AC50 up to about 26 µM;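 also: cells exposed to compound for 48 hours before readout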). The note with it: JHH-DIPG-1 glioma viability, CellTiter-Glo ATP luminescence.
Setting [12] is: stronger effect = lower value, cell number ratio, induced over uninduced.
Where [13] appears, read: measured here: relative caspase fold change +Dox/-Dox.
Where [14] appears, read: measured here: total cells with miR-34 induction, stronger effect = lower value.
Where [15] appears, read: measured here: total cells without miR-34 induction.
The mark [16] stands for this setting: MELAS cybrid survival, CellTiter-Glo 48 h, stronger effect = higher value.
Where [17] appears, read: Rieske KO mouse fibroblast survival, CellTiter-Glo 72 h.

Regarding `C=CCn1c(=O)c2cnc(Nc3ccc(N4CCN(C)CC4)cc3)nc2n1-c1cccc(C(C)(C)O)n1`, the concentration at half-maximal activity (AC50) in assay [1] was 4.17 µM (active); in assay [2], 0.418 µM (active); in assay [3] it was 11.8 µM (active); in assay [4], 1.05 µM (active). The fold change in [5] (setting [12]) is 1.27 (inactive); in [5] (setting [13]), 0.673. In addition, the cell count in assay [5] (setting [14]) was 1400; in assay [5] (setting [15]), 1100; in [6] it was 6680. Further, in assay [6], the SSMD worked out at 1.04. For the same molecule, the plate-normalised HSF1 focus index in assay [6] is 1.07 (inactive). The results for the z-score in assay [7] (setting [16]) and in [7] (setting [17]) were 0.245 (inactive) and 1.66, respectively. The viability was 126% (inactive) in [8] (at 0.000305 µM, OCI-C5x cells, with rucaparib 10 µM, 100% = cells with rucaparib alone); 107% (inactive) in [8] (at 0.000305 µM, OCI-C5x cells, without rucaparib); 88.3% (active) in [8] (at 0.000305 µM, OCI-P5x cells, with rucaparib 20 µM, 100% = cells with rucaparib alone); 91.1% (active) in [8] (at 0.000305 µM, OCI-P5x cells, without rucaparib); 122% (inactive) in assay [8] (at 0.00122 µM, OCI-C5x cells, with rucaparib 10 µM, 100% = cells with rucaparib alone); 109% (inactive) in assay [8] (at 0.00122 µM, OCI-C5x cells, without rucaparib). Also, the viability in assay [8] (at 0.00122 µM, OCI-P5x cells, with rucaparib 20 µM, 100% = cells with rucaparib alone) was 102% (inactive); in assay [8] (at 0.00122 µM, OCI-P5x cells, without rucaparib), 98.1% (active); in assay [8] (at 0.00488 µM, OCI-C5x cells, with rucaparib 10 µM, 100% = cells with rucaparib alone) it was 121% (inactive); in [8] (at 0.00488 µM, OCI-C5x cells, without rucaparib) it was 107% (inactive); in assay [8] (at 0.00488 µM, OCI-P5x cells, with rucaparib 20 µM, 100% = cells with rucaparib alone) it was 102% (inactive); in assay [8] (at 0.00488 µM, OCI-P5x cells, without rucaparib), 98.9% (active). The viability was 120% (inactive) in assay [8] (at 0.0195 µM, OCI-C5x cells, with rucaparib 10 µM, 100% = cells with rucaparib alone); 102% (inactive) in assay [8] (at 0.0195 µM, OCI-C5x cells, without rucaparib); 88.1% (active) in [8] (at 0.0195 µM, OCI-P5x cells, with rucaparib 20 µM, 100% = cells with rucaparib alone); 97.6% (active) in assay [8] (at 0.0195 µM, OCI-P5x cells, without rucaparib); 104% (inactive) in [8] (at 0.0781 µM, OCI-C5x cells, with rucaparib 10 µM, 100% = cells with rucaparib alone); 96.7% (active) in assay [8] (at 0.0781 µM, OCI-C5x cells, without rucaparib). Besides, the viability in assay [8] (at 0.0781 µM, OCI-P5x cells, with rucaparib 20 µM, 100% = cells with rucaparib alone) is 82.5% (active); in [8] (at 0.0781 µM, OCI-P5x cells, without rucaparib) it was 92.8% (active); in [8] (at 0.313 µM, OCI-C5x cells, with rucaparib 10 µM, 100% = cells with rucaparib alone) it was 69.6% (active); in [8] (at 0.313 µM, OCI-C5x cells, without rucaparib) it was 55.3% (active); in assay [8] (at 0.313 µM, OCI-P5x cells, with rucaparib 20 µM, 100% = cells with rucaparib alone), 65.5% (active); in assay [8] (at 0.313 µM, OCI-P5x cells, without rucaparib), 59.9% (active). Moreover, the viability is 54.7% (active) in [8] (at 1.25 µM, OCI-C5x cells, with rucaparib 10 µM, 100% = cells with rucaparib alone); 40.2% (active) in assay [8] (at 1.25 µM, OCI-C5x cells, without rucaparib); 45.8% (active) in [8] (at 1.25 µM, OCI-P5x cells, with rucaparib 20 µM, 100% = cells with rucaparib alone); 23.7% (active) in [8] (at 1.25 µM, OCI-P5x cells, without rucaparib); 35.9% (active) in assay [8] (at 5 µM, OCI-C5x cells, with rucaparib 10 µM, 100% = cells with rucaparib alone); 25.1% (active) in [8] (at 5 µM, OCI-C5x cells, without rucaparib). Further, the viability is 14.5% (active) in assay [8] (at 5 µM, OCI-P5x cells, with rucaparib 20 µM, 100% = cells with rucaparib alone) and 7.98% (active) in assay [8] (at 5 µM, OCI-P5x cells, without rucaparib).

Turning to `CC(=O)OCC(=O)[C@@]1(O)[C@H](C)C[C@H]2[C@@H]3C=C(C)C4=Cc5c(cnn5-c5ccccc5)C[C@]4(C)[C@H]3[C@@H](O)C[C@@]21C`, the AC50 in assay [1] was 20.9 µM (active); in assay [2], 9.35 µM (active); in assay [3], 5.26 µM (active); in assay [4] it was 23.5 µM (active); in assay [9] it was 26.4 µM (active). The call in assay [10] was inactive.

`CC(C)(C)c1cc(C(C)(C)C)c(NC(=O)c2c[nH]c3ccccc3c2=O)cc1O`: the values for the AC50 in assay [1], in assay [4] and in assay [11] were 11.8 µM (active), 10.5 µM (active) and 14.8 µM (active), respectively. The outcome in assay [2], in assay [3] and in assay [9] was inactive. Further, the IC50 in [10] was 16.6 µM (active). The fold change in assay [5] (setting [12]) is 0.893 (inactive); in [5] (setting [13]), 1.04. The cell count in assay [5] (setting [14]) was found to be 5220; in assay [5] (setting [15]), 5840. For the same molecule, the z-score was -0.385 (inactive) in assay [7] (setting [16]) and 0.598 in assay [7] (setting [17]).
